For 27 compounds, outcome and AC50 results are on record in PubChem BioAssay (EPA / NIEHS).

Assay [1] has as its target Estrogen receptor (Homo sapiens) (UniProt P03372). Briefly: OT_ERa_GFPERaERE_0480: Odyssey Thera (OT) 8-hour HeLa Transcription Induction Assay for Estrogen Receptor (AID 2283381; active means hit-call score of the fitted dose curve at least 0.9, where 1 is the maximum; inactive means score below 0.9). The method in brief:
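HeLa cells dosed with compound and imaged by fluorescence microscopy at 8 h; GFP induction from an ERE reporter quantified by high-content image analysis and fitted as gain of signal against DMSO baseline.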

Assay [2] shares this target. Briefly: OT_ERa_GFPERaERE_0120: Odyssey Thera (OT) 2-hour HeLa Transcription Induction Assay for Estrogen Receptor (AID 2283382). The method in brief:
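HeLa cells were dosed with test chemical and read 2 hours later for GFP-ERα/ERE-linked fluorescent protein induction by fluorescence microscopy. Gain-of-signal was fitted relative to DMSO baseline, quantified by high content image analysis.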

Assay [3] has as its target Retinoic acid receptor RXR-alpha (Homo sapiens) (UniProt P19793). Briefly: OT_NURR1_NURR1RXRa_1440: Odyssey Thera (OT) 24-hour HEK293T Protein Complementation Assay for Nurr1/retinoid X receptor (RXR) (AID 2283386). The essentials:
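HEK293T cells were dosed with compound and read 24 h later by fluorescence intensity in a protein-fragment complementation format, where Nurr1–RXRα interaction reconstitutes a split reporter. Activity was fitted as gain of signal relative to DMSO baseline.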

In assay [4] the target is Peroxisome proliferator-activated receptor gamma (Homo sapiens) (UniProt P37231). Put plainly: OT_PPARg_PPARgSRC1_0480: Odyssey Thera (OT) 8-hour Protein-Complementation Assay for Peroxisome Proliferator-activated Receptor Gamma / SRC-1 Co-activator (AID 2283387).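 Further: nuclear to cytoplasmic split Venus YFP fluorescence ratio reporting PPARg SRC-1 interaction.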 The method in brief:
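Split-YFP (IFP1/IFP2) PPARg/SRC-1 reporter, HEK293T, 37 °C, 5% CO2; 8 h compound; formaldehyde fix + Draq5; high-content imaging, N/C ratio, ≥350 cells/image, positive direction vs DMSO.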

Assay [5] has as its target Bile acid receptor (Homo sapiens) (UniProt Q96RI1). Briefly: OT_FXR_FXRSRC1_0480: Odyssey Thera (OT) 8-hour HEK293T Protein-Complementation Assay for Farnesoid X receptor/SRC-1 Co-activator (AID 2283383). The essentials: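 HEK293T cells expressing FXR and SRC-1 fused to reporter fragments were dosed with compound for 8 h; fluorescence from the reconstituted reporter marked co-activator recruitment. Gain of signal was fitted against the DMSO baseline.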

For assay [6], the target named is Retinoic acid receptor RXR-alpha (Homo sapiens) (UniProt P19793). Put plainly: OT_NURR1_NURR1RXRa_0480: Odyssey Thera (OT) 8-hour HEK293T Protein Complementation Assay for Nurr1/retinoid X receptor (RXR) (AID 2283385). The method in brief: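 HEK293T cells expressing Nurr1 and RXRα fused to reporter fragments were dosed with compound for 8 hours. Complex formation was read as fluorescence intensity and analysed as gain of signal against DMSO as baseline.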

Assay [7] addresses Peroxisome proliferator-activated receptor gamma (Homo sapiens) (UniProt P37231). Put plainly: OT_PPARg_PPARgSRC1_1440: Odyssey Thera (OT) 24-hour Protein-Complementation Assay for Peroxisome Proliferator-activated Receptor Gamma/ SRC-1 Co-activator (AID 2283388).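 Further: nuclear to cytoplasmic ratio of reconstituted Venus YFP fluorescence in fixed imaged cells.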 The essentials: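 Readout: nuclear-to-cytoplasmic 488 nm fluorescence ratio, ≥350 cells per image, 8 images per well, after 24 h compound exposure of HEK293T expressing PPARg/SRC-1 split-YFP fusions. Activity fitted in positive direction against DMSO.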

Assay [8] concerns the target Bile acid receptor (Homo sapiens) (UniProt Q96RI1). Briefly: OT_FXR_FXRSRC1_1440: Odyssey Thera (OT) 24-hour HEK293T Protein-Complementation Assay for Farnesoid X receptor/SRC-1 Co-activator (AID 2283384). The method in brief:
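HEK293T cells were dosed with compound and read 24 h later by fluorescence intensity from protein-fragment complementation reporting FXR/SRC-1 co-activator interaction. Gain of signal was fitted relative to DMSO negative control as baseline.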

A short description of assay [9]: CEETOX_H295R_11DCORT: CeeTox H295R High-throughput Steroidogenesis Assay for 11-Deoxycortisol (11DCORT) (AID 2283432; active means hit-call score of the fitted dose curve at least 0.9, where 1 is the maximum; inactive means score below 0.9;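 on AC50: human adrenal H295R cells prestimulated with 10 µM forskolin for 48 h; 11-deoxycortisol secreted into the medium measured by LC-MS/MS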). The following applies: actives raise or lower the signal. The method in brief:
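Steroidogenesis in human H295R cells: 48 h chemical exposure after forskolin priming, 11-deoxycortisol measured by LC-MS/MS.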

The nature of assay [10]: CEETOX_H295R_OHPREG: CeeTox H295R High-throughput Steroidogenesis Assay for OH-Pregnenolone (OHPREG) (AID 2283434; active means hit-call score of the fitted dose curve at least 0.9, where 1 is the maximum; inactive means score below 0.9). To be noted: actives raise or lower the signal. The essentials: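 H295R cells pre-stimulated 48 h with 10 uM forskolin, then exposed 48 h to chemical in 0.1% DMSO. 17alpha-hydroxypregnenolone in medium quantified by MTBE extraction and HPLC-MS/MS; bidirectional fit versus DMSO, viability checked by MTT.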

Where “and” joins values, the source holds several entries; their conditions need not be identical. Identical values can stand only once. Records with an inconclusive call do not appear. A structure can be active in one record and inactive in another. Calls of active or inactive are those of the source. How the source made its calls, unless noted: active means hit-call score of the fitted dose curve at least 0.9, where 1 is the maximum; inconclusive means response in the unintended direction; inactive means score below 0.9.

Sequence of Retinoic acid receptor RXR-alpha (Homo sapiens) (P19793 whole entry, looked up, the tested form may be a part): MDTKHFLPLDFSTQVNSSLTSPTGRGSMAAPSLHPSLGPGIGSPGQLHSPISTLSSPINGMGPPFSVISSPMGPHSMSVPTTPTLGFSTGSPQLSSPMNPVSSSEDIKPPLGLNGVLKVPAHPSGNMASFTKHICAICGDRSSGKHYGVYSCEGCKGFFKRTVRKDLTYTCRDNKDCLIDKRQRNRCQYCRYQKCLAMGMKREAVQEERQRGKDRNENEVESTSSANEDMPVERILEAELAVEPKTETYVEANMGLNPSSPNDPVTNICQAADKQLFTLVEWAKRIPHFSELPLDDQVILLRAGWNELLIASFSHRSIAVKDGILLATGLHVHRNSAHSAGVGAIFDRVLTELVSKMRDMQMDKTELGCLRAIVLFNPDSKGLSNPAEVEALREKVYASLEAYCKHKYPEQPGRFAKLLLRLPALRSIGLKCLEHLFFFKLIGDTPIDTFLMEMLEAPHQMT
Sequence of Peroxisome proliferator-activated receptor gamma (Homo sapiens) (P37231 whole entry, looked up, the tested form may be a part): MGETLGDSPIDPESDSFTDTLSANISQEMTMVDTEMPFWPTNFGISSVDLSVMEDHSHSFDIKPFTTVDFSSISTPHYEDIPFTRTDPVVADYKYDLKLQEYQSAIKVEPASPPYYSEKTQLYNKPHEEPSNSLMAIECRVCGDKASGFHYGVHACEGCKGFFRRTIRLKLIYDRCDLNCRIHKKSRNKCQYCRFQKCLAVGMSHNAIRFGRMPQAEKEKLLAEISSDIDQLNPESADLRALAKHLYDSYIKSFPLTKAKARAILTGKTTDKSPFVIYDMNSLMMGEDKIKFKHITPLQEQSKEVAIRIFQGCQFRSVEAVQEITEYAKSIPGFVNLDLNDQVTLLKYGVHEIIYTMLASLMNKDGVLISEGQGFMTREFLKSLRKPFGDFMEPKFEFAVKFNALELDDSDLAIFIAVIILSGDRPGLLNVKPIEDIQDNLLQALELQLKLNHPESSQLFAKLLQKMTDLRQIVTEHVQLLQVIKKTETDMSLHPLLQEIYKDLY
Sequence of Estrogen receptor (Homo sapiens) (P03372 whole entry, looked up): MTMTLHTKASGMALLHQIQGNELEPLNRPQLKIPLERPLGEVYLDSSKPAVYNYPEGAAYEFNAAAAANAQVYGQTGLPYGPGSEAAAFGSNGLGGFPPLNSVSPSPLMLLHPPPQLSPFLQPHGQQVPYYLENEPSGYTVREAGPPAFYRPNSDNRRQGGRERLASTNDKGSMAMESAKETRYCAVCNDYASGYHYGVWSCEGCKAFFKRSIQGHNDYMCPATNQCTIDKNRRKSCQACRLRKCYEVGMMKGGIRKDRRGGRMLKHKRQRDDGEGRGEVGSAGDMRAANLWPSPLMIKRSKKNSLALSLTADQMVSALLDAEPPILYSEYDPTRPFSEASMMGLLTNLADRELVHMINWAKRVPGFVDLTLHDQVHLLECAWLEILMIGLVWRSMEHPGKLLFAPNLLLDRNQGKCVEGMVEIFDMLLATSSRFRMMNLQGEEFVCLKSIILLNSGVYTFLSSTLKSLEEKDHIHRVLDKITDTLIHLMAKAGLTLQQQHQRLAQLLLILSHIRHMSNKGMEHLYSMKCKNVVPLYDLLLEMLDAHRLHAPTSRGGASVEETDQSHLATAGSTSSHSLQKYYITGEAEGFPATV
Sequence of Bile acid receptor (Homo sapiens) (Q96RI1 whole entry, looked up, the tested form may be a part): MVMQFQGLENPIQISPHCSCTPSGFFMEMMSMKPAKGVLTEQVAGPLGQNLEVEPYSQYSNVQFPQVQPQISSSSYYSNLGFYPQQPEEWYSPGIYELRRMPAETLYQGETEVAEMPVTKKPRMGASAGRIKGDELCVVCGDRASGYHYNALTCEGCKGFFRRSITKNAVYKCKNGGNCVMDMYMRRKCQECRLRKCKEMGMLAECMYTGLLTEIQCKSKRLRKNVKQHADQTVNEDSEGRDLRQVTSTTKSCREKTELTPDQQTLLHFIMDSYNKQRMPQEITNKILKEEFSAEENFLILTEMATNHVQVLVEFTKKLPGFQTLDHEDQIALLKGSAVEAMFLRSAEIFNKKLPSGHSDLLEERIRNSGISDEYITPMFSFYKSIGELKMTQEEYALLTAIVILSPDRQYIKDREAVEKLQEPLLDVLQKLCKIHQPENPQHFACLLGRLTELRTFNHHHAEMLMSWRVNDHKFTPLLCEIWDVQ

Consider `COCCO`, for which the call in [1], in assay [2], in [3] and in assay [4] was inactive.

Take `CCN(CC)C(=O)c1cccc(C)c1`: the outcome in [1], in [2], in assay [5], in [6], in assay [3] and in [4] was inactive. Moreover, in assay [7], the compound was called inactive.

Usually AC50 stands for the concentration at which the activity in the assay is half-maximal. For the compound `O=C(Nc1ccc([N+](=O)[O-])cc1Cl)c1cc(Cl)ccc1O`, the result in [1], in [2], in assay [3], in [4], in assay [9] and in assay [10] was inactive. Moreover, the values for the AC50 in assay [5], in [8] and in assay [3] were 5.91 µM (active), 1.21 µM (active) and 1.45 µM (active), respectively.

With `CCCN(CCC)c1c([N+](=O)[O-])cc(C(F)(F)F)c(N)c1[N+](=O)[O-]`, the AC50 in [1] was 1.3 µM (active); in assay [2] it was 0.895 µM (active); in [5] it was 56.9 µM (active); in assay [8] it was 50 µM (active); in assay [6] it was 32.7 µM (active) and 55.6 µM (active); in assay [3], 35.9 µM (active) and 34.9 µM (active). In assay [4], the compound was classed as inactive.

As for `CCCCOC(=O)C(C)Oc1ccc(Oc2ccc(C(F)(F)F)cn2)cc1` (stereo not given), the compound was classed as inactive in [1], in [2], in assay [5], in assay [8], in assay [6] and in assay [3]. Also, in assay [4], the result was inactive. The AC50 in [6] is 65.1 µM (active).

For `CCCCOC(=O)[C@@H](C)Oc1ccc(Oc2ccc(C(F)(F)F)cn2)cc1`, the compound was classed as inactive in assay [1], in assay [8], in assay [3], in assay [4], in assay [7] and in [9]. In assay [10], the call was inactive. Moreover, the AC50 in assay [2] is 46.5 µM (active); in [5], 58.9 µM (active).

`C#CCOC(=O)[C@@H](C)Oc1ccc(Oc2ncc(Cl)cc2F)cc1`: the result in assay [1], in assay [2], in [5], in assay [8], in [3] and in assay [4] was inactive. The result in assay [10] was inactive. Besides, the concentration at half-maximal activity (AC50) in [9] is 9.92 µM (active).

In the case of `CC1(C)C(C=C(Cl)Cl)C1C(=O)OCc1cccc(Oc2ccccc2)c1` (stereo not given), the outcome in [1], in assay [2], in assay [6], in assay [3] and in [10] was inactive. Further, the AC50 in assay [9] was 11.3 µM (active).

Consider `CCCOC(=O)c1ccc(C(=O)OCCC)nc1`, for which the call in [1], in assay [2], in assay [5], in assay [3] and in assay [4] was inactive. For the same compound, the AC50 in [8] is 13.2 µM (active).

Regarding `CCOC(=O)c1ccc(O)cc1`, the compound was called inactive in assay [1], in assay [2], in assay [5], in assay [8], in assay [3] and in [10]. Also, the AC50 in assay [9] was 85.1 µM (active).

`CCOC(=O)NCCOc1ccc(Oc2ccccc2)cc1`: the compound was called inactive in [1], in assay [2], in assay [3], in [4] and in [7]. The AC50 in [5] is 11.7 µM (active); in [8], 12.1 µM (active); in assay [3] it was 50 µM (active).

As to `O=C(c1ccccc1)C1CCCCC1`, the compound was called inactive in assay [1], in [2], in assay [5], in [8], in [3] and in [4]. Further, the compound was called inactive in assay [7].

As to `CCCCCOC(=O)COc1cc(N2C(=O)C3=C(CCCC3)C2=O)c(F)cc1Cl`, the result in [1], in assay [2], in [6], in assay [3], in [4] and in assay [9] was inactive. Further, in assay [10], the compound was classed as inactive.

For `CCOC(=O)C(C)Oc1ccc(Oc2cnc3cc(Cl)ccc3n2)cc1` (stereo not given), the compound was classed as inactive in [1], in [2], in assay [8], in assay [3], in assay [4] and in [9]. Moreover, in assay [10], the call was inactive. Moreover, the AC50 in assay [5] was 43 µM (active).

As for `C#C[C@]1(O)CC[C@H]2[C@@H]3CCC4=CC(=O)CC[C@@H]4[C@H]3CC[C@@]21CC`, the AC50 was 15.1 µM (active) and 8.91 µM (active) in assay [1]; 12.1 µM (active) and 46.1 µM (active) and 5.67 µM (active) in assay [2]; 2.42 µM (active) in assay [10]. In addition, the outcome in assay [1], in assay [2], in assay [3], in assay [4] and in assay [9] was inactive.

As for `CCN(Cc1c(F)cccc1Cl)c1c([N+](=O)[O-])cc(C(F)(F)F)cc1[N+](=O)[O-]`, the values for the AC50 in assay [1] and in [2] were 3.54 µM (active) and 6.39 µM (active), respectively. Besides, the result in assay [5], in assay [3], in assay [4] and in assay [10] was inactive.

Turning to `N#CSCSc1nc2ccccc2s1`, the AC50 was 88.1 µM (active) in [1] and 11.6 µM (active) in assay [3]. The result in assay [2], in assay [6] and in assay [4] was inactive.

Regarding `CCOC(=O)COc1cc(-n2ncc(C(F)(F)F)c(C)c2=O)c(F)cc1Cl`, the outcome in assay [1], in assay [2], in assay [6], in assay [3] and in [4] was inactive.

Take `O=C(O)C1(C(=O)Nc2ccc(Cl)cc2Cl)CC1`: the compound was classed as inactive in assay [1], in [2], in [5], in [8] and in assay [4]. For the same compound, the AC50 in assay [3] is 50 µM (active).

For the compound `OB(O)O`, the compound was classed as inactive in assay [1], in assay [2], in assay [5], in [3] and in assay [4].

For the compound `C[C@]12C[C@H](O)[C@H]3[C@@H](CCC4=CC(=O)CC[C@@]43C)[C@@H]1CC[C@@H]2C(=O)CO`, the compound was called inactive in assay [1], in assay [2], in [5], in [8], in assay [3] and in [4]. In addition, the AC50 in assay [5] is 32.3 µM (active); in [8], 16.8 µM (active); in [9], 34.4 µM (active); in assay [10], 16.1 µM (active).

`c1ccc2[nH]c(-c3cscn3)nc2c1`: the call in assay [1], in [2], in assay [5], in assay [8], in assay [4] and in [9] was inactive. Moreover, the outcome in [10] was inactive.

`O=C(O)c1ccccc1`: the compound was called inactive in [1], in assay [2], in assay [3] and in assay [4].

Turning to `Cc1nn(C)c(Oc2ccccc2)c1C=NOCc1ccc(C(=O)OC(C)(C)C)cc1`, the call in assay [1], in assay [2], in assay [3] and in assay [4] was inactive. The AC50 was 7.14 µM (active) in [5], 9.92 µM (active) in assay [8] and 15.7 µM (active) in assay [3].

Regarding `CC(C)CCCCCCc1ccc(O)cc1`, the concentration at half-maximal activity (AC50) in assay [1] is 147 nM (active) and 116 nM (active) and 263 nM (active); in assay [2], 273 nM (active) and 120 nM (active) and 248 nM (active); in [5] it was 11.5 µM (active) and 11.3 µM (active). Also, in assay [4], the result was inactive.

Take `O=C(c1ccc(O)cc1O)c1ccc(O)cc1O`: the AC50 in [1] was 2.11 µM (active) and 2.15 µM (active) and 2.89 µM (active); in assay [2] it was 2.24 µM (active) and 2.25 µM (active) and 2.67 µM (active); in assay [8], 50 µM (active) and 28 µM (active). In addition, the outcome in assay [5], in assay [3] and in [4] was inactive.

For `CCCOC(=O)NCCCN(C)C`, the call in [6] was inactive.
